Reference: ChEMBL document CHEMBL3988442, “University of Dundee, Small-Polar-MMV Screening Library” (2021)
For some assays here: Measured potencies and affinities stand elsewhere.

Legend:
Parameters in all cases: scale not given: direction of the effect not stated beside the values
[1] = target: Protein translocase subunit SecA (Escherichia coli (strain K12)) (UniProt P10408); test: Assay to Identify E. coli SecA ATPase Inhibitors; format: functional; conditions: 30 µM
[2] = target: T1, Ubiquitin-activating enzyme e1, putative (Leishmania donovani (strain BPK282A1)) (UniProt E9BSI1); test: Leishmania donovani Ubiquitin Activating Enzyme (LdE1); format: functional; conditions: 30 µM
T1 sequence (whole entry): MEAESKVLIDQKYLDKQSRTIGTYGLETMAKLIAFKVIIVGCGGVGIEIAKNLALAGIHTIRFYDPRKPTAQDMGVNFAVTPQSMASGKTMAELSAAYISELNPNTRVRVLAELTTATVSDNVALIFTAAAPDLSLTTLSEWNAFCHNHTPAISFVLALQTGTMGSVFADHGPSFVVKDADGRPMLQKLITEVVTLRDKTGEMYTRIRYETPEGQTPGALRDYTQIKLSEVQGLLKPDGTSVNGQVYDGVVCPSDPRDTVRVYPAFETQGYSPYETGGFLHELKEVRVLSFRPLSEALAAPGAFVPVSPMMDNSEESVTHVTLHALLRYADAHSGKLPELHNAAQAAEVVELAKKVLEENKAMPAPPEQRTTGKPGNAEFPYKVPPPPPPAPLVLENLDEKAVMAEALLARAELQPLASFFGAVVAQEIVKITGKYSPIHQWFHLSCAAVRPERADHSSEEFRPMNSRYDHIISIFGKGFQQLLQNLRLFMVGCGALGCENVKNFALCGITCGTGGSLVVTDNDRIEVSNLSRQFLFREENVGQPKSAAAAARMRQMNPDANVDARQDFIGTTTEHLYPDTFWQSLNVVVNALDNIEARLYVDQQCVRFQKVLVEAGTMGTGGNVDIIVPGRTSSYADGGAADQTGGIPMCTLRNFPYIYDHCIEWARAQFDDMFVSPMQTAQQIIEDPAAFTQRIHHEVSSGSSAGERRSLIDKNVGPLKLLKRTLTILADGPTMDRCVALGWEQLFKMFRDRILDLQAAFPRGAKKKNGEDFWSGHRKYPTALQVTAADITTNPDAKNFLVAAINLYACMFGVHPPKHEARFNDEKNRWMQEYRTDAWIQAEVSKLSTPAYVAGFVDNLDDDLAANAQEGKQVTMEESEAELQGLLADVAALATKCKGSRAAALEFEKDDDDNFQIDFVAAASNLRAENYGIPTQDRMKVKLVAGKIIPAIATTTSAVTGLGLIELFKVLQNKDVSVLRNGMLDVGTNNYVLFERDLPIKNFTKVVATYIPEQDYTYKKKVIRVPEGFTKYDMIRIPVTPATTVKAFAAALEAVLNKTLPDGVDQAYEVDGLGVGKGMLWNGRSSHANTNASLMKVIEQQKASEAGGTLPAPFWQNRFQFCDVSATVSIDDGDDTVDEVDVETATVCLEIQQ

[3] = target: Sialic acid-binding Ig-like lectin 9 (Homo sapiens) (UniProt Q9Y336); test: Hs-Siglec9 ALPHAscreen SOP 20170721; conditions: 10 µM
Trypanosoma cruzi = test: Trypanosoma cruzi phosphomannomutase and mannose-1-phosphate guanylyltransferase assay; format: functional; conditions: 10 µM
[4] = target: T2, Arginase-2, mitochondrial (Homo sapiens) (UniProt P78540); test: in vitro enzyme assay to detect the production of urea directly proportional to the activity of Arginase II; format: functional; conditions: 33.3 µM; also: in the data most compounds retested in dose-response had high values
T2 sequence (whole entry): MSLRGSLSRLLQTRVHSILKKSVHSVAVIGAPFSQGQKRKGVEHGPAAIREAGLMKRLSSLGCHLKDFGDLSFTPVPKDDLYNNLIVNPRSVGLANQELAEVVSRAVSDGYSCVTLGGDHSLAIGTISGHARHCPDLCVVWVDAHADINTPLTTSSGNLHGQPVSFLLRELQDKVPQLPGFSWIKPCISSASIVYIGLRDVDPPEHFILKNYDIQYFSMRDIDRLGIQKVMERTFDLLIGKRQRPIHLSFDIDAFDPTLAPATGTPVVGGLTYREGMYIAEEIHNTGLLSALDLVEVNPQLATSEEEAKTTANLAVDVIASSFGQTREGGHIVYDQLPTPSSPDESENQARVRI

[5] = target: T3, Proteasome subunit beta (Trypanosoma cruzi) (UniProt O96673); test: Trypanosoma cruzi proteasome chymotrypsin-like activity (TcProtChymo) assay.; also: in the data most compounds retested in dose-response had high values; format: functional; conditions: 9.37 µM
T3 sequence (whole entry): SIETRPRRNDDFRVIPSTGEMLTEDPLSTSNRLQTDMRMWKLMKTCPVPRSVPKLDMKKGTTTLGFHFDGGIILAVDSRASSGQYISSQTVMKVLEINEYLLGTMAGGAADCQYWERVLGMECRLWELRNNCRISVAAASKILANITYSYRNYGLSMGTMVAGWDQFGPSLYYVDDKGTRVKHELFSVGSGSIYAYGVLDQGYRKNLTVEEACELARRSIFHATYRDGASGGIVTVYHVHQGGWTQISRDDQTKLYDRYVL

Homo sapiens = organism: Homo sapiens; test: To identify inhibition of the IFN signalling (Jak-Stat) pathway via expression of an eGFP reporter gene under the control of an IFN-stimulated response element (ISRE) containing MxA promoter.; format: functional; conditions: 30 µM
[6] = target: T4, Tyrosyl-tRNA synthetase, putative (Trypanosoma cruzi (strain CL Brener)) (UniProt Q4DSP6); test: Trypanosoma cruzi tyrosyl tRNA synthetase (TcYRS) _High Tyrosine SOP; format: functional; conditions: 30 µM; also: in the data most compounds retested in dose-response had high values
T4 sequence (whole entry): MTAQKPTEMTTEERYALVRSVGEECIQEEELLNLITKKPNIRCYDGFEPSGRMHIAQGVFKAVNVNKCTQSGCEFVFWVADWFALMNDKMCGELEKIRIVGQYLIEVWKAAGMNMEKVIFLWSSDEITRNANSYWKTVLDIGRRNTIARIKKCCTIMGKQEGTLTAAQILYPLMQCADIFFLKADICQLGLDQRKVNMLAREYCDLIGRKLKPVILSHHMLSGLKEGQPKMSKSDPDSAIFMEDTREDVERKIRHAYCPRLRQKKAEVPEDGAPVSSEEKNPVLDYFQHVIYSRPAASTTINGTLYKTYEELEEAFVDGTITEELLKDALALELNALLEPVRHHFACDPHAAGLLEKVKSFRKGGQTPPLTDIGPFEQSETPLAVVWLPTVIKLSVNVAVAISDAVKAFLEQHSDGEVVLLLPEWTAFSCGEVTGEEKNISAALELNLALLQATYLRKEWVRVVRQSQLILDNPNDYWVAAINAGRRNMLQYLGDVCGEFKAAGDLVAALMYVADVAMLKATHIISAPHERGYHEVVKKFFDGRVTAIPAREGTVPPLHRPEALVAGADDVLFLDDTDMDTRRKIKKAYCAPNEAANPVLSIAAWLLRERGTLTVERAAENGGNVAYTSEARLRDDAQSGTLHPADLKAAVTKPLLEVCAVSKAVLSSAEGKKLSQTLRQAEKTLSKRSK

[7] = target: T4, Tyrosyl-tRNA synthetase, putative (Trypanosoma cruzi (strain CL Brener)); test: Trypanosoma cruzi tyrosyl tRNA synthetase (TcYRS) SOP; format: functional; conditions: 30 µM
[8] = target: Chromo domain-containing protein 1 (Saccharomyces cerevisiae (strain ATCC 204508 / S288c) (Baker's yeast)) (UniProt P32657); test: ScCHD-1 Enzyme Inhibition Assay; format: functional; conditions: 30 µM; also: in the data most compounds retested in dose-response had high values
Chromo domain-containing protein 1 (Saccharomyces cerevisiae (strain ATCC 204508 / S288c) (Baker's yeast)), sequence (P32657 whole entry, the tested form may be a part): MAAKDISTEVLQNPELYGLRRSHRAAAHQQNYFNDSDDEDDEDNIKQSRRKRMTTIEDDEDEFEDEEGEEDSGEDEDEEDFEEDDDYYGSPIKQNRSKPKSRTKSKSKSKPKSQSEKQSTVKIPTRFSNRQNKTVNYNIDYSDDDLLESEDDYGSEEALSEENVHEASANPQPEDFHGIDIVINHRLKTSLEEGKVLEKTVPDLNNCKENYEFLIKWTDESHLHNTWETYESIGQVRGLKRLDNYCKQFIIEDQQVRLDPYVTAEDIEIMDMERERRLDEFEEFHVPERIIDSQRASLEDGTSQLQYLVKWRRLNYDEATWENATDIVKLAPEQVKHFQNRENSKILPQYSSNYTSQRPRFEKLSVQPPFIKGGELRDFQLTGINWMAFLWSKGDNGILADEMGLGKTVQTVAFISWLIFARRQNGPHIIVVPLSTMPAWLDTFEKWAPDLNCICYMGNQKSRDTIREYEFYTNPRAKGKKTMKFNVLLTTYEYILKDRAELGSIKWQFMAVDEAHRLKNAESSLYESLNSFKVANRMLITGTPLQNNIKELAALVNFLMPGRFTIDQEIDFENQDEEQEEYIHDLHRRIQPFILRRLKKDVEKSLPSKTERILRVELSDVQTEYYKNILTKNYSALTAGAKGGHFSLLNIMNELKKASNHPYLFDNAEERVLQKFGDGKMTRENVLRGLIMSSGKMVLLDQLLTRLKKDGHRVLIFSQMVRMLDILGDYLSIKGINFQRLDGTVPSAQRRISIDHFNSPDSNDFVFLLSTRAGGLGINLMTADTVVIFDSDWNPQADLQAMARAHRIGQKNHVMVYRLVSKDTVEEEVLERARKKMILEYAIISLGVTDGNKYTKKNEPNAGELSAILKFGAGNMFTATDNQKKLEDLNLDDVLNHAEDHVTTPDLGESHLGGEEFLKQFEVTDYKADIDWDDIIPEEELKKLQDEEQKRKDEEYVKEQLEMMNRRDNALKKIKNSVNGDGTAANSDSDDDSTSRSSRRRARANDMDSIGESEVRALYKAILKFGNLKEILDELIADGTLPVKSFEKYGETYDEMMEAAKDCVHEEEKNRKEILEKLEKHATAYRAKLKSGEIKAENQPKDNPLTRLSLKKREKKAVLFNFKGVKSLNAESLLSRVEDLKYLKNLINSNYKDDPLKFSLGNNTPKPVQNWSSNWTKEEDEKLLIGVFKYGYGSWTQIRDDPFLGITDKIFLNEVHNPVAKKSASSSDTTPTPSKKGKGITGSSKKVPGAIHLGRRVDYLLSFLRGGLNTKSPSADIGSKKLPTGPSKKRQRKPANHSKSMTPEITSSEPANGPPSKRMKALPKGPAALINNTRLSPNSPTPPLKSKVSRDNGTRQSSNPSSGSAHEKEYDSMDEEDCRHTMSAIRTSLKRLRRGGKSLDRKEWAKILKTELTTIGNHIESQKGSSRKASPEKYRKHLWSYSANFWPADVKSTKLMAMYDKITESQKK

Sialic acid-binding Ig-like lectin 9 (Homo sapiens), sequence (Q9Y336 whole entry): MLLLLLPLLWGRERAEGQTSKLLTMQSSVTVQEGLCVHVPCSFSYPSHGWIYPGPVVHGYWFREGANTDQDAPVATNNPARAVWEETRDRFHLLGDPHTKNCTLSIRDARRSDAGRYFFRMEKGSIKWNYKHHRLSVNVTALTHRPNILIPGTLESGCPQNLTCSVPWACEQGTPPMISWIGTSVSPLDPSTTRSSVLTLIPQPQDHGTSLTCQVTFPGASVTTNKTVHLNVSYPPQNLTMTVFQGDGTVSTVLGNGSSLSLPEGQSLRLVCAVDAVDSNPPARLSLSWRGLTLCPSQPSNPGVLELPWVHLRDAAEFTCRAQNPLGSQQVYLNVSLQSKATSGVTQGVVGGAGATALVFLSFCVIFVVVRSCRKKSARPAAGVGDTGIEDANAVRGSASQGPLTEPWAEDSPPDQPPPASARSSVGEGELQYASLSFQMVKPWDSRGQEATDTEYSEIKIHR
Protein translocase subunit SecA (Escherichia coli (strain K12)), sequence (P10408 whole entry): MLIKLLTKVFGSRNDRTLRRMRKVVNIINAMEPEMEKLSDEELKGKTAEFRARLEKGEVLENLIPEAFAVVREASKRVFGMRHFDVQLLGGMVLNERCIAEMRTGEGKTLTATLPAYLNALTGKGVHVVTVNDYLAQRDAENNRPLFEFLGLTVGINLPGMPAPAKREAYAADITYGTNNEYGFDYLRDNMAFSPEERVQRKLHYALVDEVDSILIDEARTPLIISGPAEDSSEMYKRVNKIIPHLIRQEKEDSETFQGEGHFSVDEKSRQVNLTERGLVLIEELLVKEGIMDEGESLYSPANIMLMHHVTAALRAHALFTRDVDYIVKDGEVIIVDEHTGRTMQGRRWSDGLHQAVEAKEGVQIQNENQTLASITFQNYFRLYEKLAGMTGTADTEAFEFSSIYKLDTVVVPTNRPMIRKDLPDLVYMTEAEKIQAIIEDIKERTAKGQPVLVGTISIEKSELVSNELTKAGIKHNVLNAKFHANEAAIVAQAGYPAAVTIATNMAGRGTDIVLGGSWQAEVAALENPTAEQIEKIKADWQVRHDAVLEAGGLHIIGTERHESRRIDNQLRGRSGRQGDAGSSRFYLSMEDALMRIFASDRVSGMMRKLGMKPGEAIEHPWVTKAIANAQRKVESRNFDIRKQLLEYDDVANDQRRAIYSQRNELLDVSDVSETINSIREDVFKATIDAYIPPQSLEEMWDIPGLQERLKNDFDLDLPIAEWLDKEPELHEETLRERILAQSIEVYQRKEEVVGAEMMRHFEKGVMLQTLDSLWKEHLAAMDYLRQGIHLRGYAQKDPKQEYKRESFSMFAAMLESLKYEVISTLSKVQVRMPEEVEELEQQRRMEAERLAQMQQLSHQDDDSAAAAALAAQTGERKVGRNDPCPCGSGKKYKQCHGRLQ

| Structure (SMILES) | Percent Effect [1] | Percent Effect [2] | Percent Effect [3] | Percent Effect (Trypanosoma cruzi) | Percent Effect [4] | Percent Effect [5] | Percent Effect (Homo sapiens) | Percent Effect [6] | Percent Effect [7] | Percent Effect [8] |
| --- | --- | --- | --- | --- | --- | --- | --- | --- | --- | --- |
| CCC(CC)C(=O)N1CCC2(C1)CN(c1ccccc1)C(=O)CN2C (stereo not given) | -1.78% | 3.9% | -5.2% | -8.08% | 4.86% | 14.7% | -19.6% | 5.79% | 0% | -2.51% |
| CN(C)C[C@H]1OC[C@@H]2CCN(S(=O)(=O)c3ccccc3)C[C@@H]21 | -7.48% | 3.9% | 9.94% | -4.58% | -5.26% | 7.33% | 5.69% | -2.63% | -5.13% | -2.54% |
| Cc1cc(OCC(=O)NS(=O)(=O)c2c(C)noc2C)ccc1Cl | -0.396% | -5.13% | 2.29% | 4.79% | 0% | 1.28% | 18.7% | -5.26% | -1.21% | 0.575% |
| CN(C)Cc1ccc(C2CCCCN2C(=O)c2cc(C3CC3)n[nH]2)cc1 (stereo not given) | -11.5% | -2.7% | 0.279% | -2.23% | -1.05% | 11.3% | 19.7% | 5.85% | 9.76% | -0.312% |
| c1cn2c(n1)CN(CC1CC1)CC(CN1CCOCC1)C2 (stereo not given) | -6.5% | 9.09% | 6.06% | -2.24% | -2.43% | 11% | -10.6% | 17.4% | 12.8% | 0.532% |
| CC(C)c1cc(C(=O)N(C)Cc2cccc3ncccc23)n(C)n1 | -3.2% | 12% | 13.8% | 0.986% | -1.77% | 13.1% | 36.7% | 3.17% | 12.5% | -26% |
| COCCC(=O)N1CCC2(CC1)CC(c1ccccc1)CN(C)C2 (stereo not given) | -6.06% | 5.41% | 7.24% | 2.42% | 1.75% | 18.7% | -4.11% | 4.79% | 12.2% | -5.37% |
| CCCc1cc(C(=O)N2CCOC(c3nc(-c4cccs4)no3)C2)no1 (stereo not given) | -3.79% | 9.33% | 6.29% | 3.55% | 2.21% | 7.55% | 17% | -12.7% | 2.5% | -19.9% |
| Cc1nc(C2CCCN(C(=O)COCc3ccccc3Cl)C2)no1 (stereo not given) | 1.44% | -8% | 4.56% | -1.81% | 6.21% | -7.72% | 10.8% | -1.58% | -5.13% | 3.49% |
| COc1ccc(C2CC(=O)Nc3c2cnn3C)cc1 (stereo not given) | -6.08% | 2.7% | -3.92% | -9.99% | -5.94% | 8.39% | 39.8% | -0.532% | 4.88% | -3.56% |
| CC(C)N1CCO[C@H]2CN(C(=O)c3ccc(N(C)C)cc3)C[C@H]21 | -3.12% | 1.3% | -9.38% | -6.13% | 3.64% | 15.6% | 4.68% | 8.95% | 12.8% | -3.55% |
| O=C(COCc1ccccc1)N1CCC(OCc2cccnc2)CC1 | -7.79% | 2.7% | 2.89% | -4.95% | -0.35% | 9.42% | 35.8% | 5.85% | 12.2% | -2.8% |
| CS(=O)(=O)Cc1cccc(C(=O)N2CCCC(n3cccn3)C2)c1 (stereo not given) | -3.02% | 2.56% | -5.84% | -5.92% | -1.23% | 4.69% | 24.6% | 2.39% | 1.21% | -5.08% |
| Cn1cnc2c1CCN(Cc1csc(-c3ccsc3)n1)C2 | -0.725% | 0% | -11.7% | -1.41% | 3.69% | 13.2% | 27.3% | 11% | 13.2% | 25% |
| Cc1ccc(-c2nc(CN3CCCC3Cn3cc(C)cn3)no2)cc1 (stereo not given) | -2.04% | 5.33% | 2.03% | 4.02% | -8.43% | 22.6% | 12.1% | 1.58% | 10.3% | -12% |
| COc1ccc(CN2CCN(C(C)=O)CC3(CC(=O)N(C)C3)C2)cc1 (stereo not given) | -0.72% | 14.3% | 1.28% | -0.375% | 2.28% | 6.44% | 4.32% | 12.6% | 20% | -6.64% |
| Cc1cc(NC(=O)NCC(C)N2CCc3ccccc32)no1 (stereo not given) | -4.79% | 26% | 2.28% | -3.54% | 1.02% | 5.96% | -2.59% | 12.8% | 21.2% | -6.91% |
| Cn1cc(CNCC2Cn3nnc(-c4ccccc4)c3CO2)cn1 (stereo not given) | -4.8% | 6.49% | 9.99% | 4.97% | 13% | 4.68% | -2.48% | 2.63% | 10.3% | 19% |
| CCOc1ccc(Cl)c(C(=O)NCc2ccc(C(=O)NC)cc2)n1 | -5.52% | 15.4% | -5.92% | 4.79% | 4.92% | 8.62% | 9.74% | 5.26% | 20.5% | 0.666% |
| CN(C(=O)Cc1c[nH]c2ccccc12)C1CCN(c2ccccn2)CC1 | -4.77% | 2.67% | -1.22% | -3.81% | 1.77% | 4.16% | 31.5% | 3.68% | 0% | -14.4% |
| CNC(=O)CCCNCc1c(C)nn(C)c1N(C)C | -0.3% | 0% | 14.5% | 1.22% | 2.87% | 2.3% | -12.6% | 2.39% | 1.21% | -2.02% |
| Cc1nc(C(=O)N2CCc3c(nc(-c4ccncc4)[nH]c3=O)C2)cs1 | -4.53% | 0% | 1.7% | -2.62% | 3.85% | 11.6% | 5.04% | 5.85% | 9.76% | -3.73% |
| c1cnn(CC2CCCCN2Cc2cn3ccsc3n2)c1 (stereo not given) | -2.05% | 10.3% | 13.3% | 9.67% | 0% | 9.98% | 15.8% | 10.1% | 18.1% | -1.18% |
